Screening data as filed in PubChem BioAssay.
Sampled rows, rich in hits. Any-hit rate of the full collection: about 2.4%.
SENP8 block-1 – human SENP8 protease inhibitors, primary screen, biochemical, fluorescence, Nedd8 protein substrate, uHTS. recombinant SENP8. inhibition, % at 20 µM. 360,000 tested, 0.64% active. AID 602440, 2012; in the data active = inhibition mostly above about 40%, no sharp cut-off; inactive = mostly below about 27%
SENP7 block – SENP7 protease inhibitors, primary screen, biochemical, luminescence, uHTS; Sentrin-specific protease 7 (Homo sapiens), Q9BQF6; recombinant SENP7, Z-RLRGG-aminoluciferin luminescence, 40 min; inhibition, % at 5 µM; 330,000 tested, 1.5% active; AID 434973, 2010;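 active = inhibition above about 50% at the single test dose, limit read from the data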;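 also: plate controls were DMSO with enzyme for no effect and no enzyme buffer wells for full effect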
SENP8 block-2 – SENP8 protease inhibitors, primary screen, biochemical, luminescence; AID 2540, 2010; 330,000 tested, 1.2% active; inhibition, % at 10 µM; Sentrin-specific protease 8 (Homo sapiens), Q96LD8; purified SENP8, Z-RLRGG-aminoluciferin cleavage; in the data active = inhibition above about 50%
Platelet DG rel – inhibitors of platelet dense granule secretion, primary screen, cell-based, MLPCN, human platelets; AID 1663, 2009; inhibition, %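 (compounds screened at 7.5 µM in platelet-rich plasma)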; human platelet-rich plasma, SFLLRN dense granule ATP release, luminescence; 300,000 tested, 0.22% active;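 active = mean replicate score, as percent of positive control, at or above 50; inconclusive = mean below 50 but at least one replicate at or above 50; inactive = mean and every replicate below 50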
SENP6 block – SENP6 protease inhibitors, primary screen, biochemical, luminescence, uHTS; Sentrin-specific protease 6 (Homo sapiens), Q9GZR1; Recombinant SENP6 catalytic domain, aminoluciferin luminescence; inhibition, % at 10 µM; 330,000 tested, 1.8% active; AID 2599, 2010;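 active = inhibition above about 50% at the single tested dose, limit read from the data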;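 also: plate controls were DMSO wells with enzyme for no effect and DMSO wells lacking enzyme for full effect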
Target sequence (Q9GZR1 628-1112 limits assumed): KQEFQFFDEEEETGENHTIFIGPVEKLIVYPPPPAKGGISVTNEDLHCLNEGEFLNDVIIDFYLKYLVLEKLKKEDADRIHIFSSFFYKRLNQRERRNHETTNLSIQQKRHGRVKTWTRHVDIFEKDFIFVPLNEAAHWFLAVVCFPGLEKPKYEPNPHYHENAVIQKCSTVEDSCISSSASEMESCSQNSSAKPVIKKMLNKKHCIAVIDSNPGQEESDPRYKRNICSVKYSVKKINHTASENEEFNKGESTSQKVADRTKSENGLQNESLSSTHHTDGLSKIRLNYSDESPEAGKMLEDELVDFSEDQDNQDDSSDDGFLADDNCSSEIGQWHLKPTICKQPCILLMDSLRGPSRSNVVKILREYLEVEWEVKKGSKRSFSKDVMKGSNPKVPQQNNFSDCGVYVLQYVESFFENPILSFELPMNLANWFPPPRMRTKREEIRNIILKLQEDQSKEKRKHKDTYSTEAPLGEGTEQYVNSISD
SENP8 inh conf – human SENP8 protease inhibitors, confirmation, biochemical, Nedd8 protein substrate, single concentration | 1,400 tested, 15% active | inhibition, % at 25 µM | purified SENP8, Nedd8-AMC/pro-Nedd8 cleavage fluorescence, 30 min | AID 624319, 2012 | shares compounds with SENP8 block-1; in the data active = inhibition mostly above about 39%, no sharp cut-off; inactive = mostly below about 34%
* marks the source's active call; other numbers are inactive results; u = inconclusive; x = no result given.

SMILES | SENP8 block-1 | SENP7 block | SENP8 block-2 | Platelet DG rel | SENP6 block | SENP8 inh conf
CCCC(=O)N1CCN(c2ccc(NC(=O)c3ccc([N+](=O)[O-])o3)cc2)CC1 | 54* | x | x | -3 | x | 46
O=C1NC(=O)C(c2ccccc2)(c2ccc(Cl)cc2Cl)N1 (centres undefined) | 18 | x | x | x | x | x
CN1CCN(Cc2nc3ccccc3c(=O)n2Cc2nc(-c3ccc([N+](=O)[O-])cc3)cs2)CC1 | 47* | -7 | -4 | 5 | 0 | 17
O=C(Nc1ccc(F)cc1)Nc1nnc(-c2ccco2)s1 | -430 | -5 | -12 | -6 | -15 | x
COc1ccc(CCNC(=O)C2CCC(C(C)(C)C)CC2)cc1OC (centres undefined) | 2 | 3 | -5 | -4 | -4 | x
Fc1cccc(Cc2noc(CN3CCC(c4ccncc4)CC3)n2)c1 | 10 | 8 | 1 | 3 | -7 | x
CCN(CC)C(c1ccc(F)cc1)c1nnnn1CC1CCCO1 (centres undefined) | 45* | 0 | 7 | -23 | -1 | -13
COc1ccc(NCc2nnc(SCC(=O)N3CCCc4ccccc43)n2C)cc1 | 60* | -11 | -5 | 1 | 11 | 17
CCc1nnc(NC(=O)CSc2nnc(-c3ccco3)n2CCOC)s1 | 8 | 2 | -4 | 7 | -18 | x
CC(C)(C)/C(O)=C/c1nc2ccccc2[nH]c1=O | -14 | -4 | 4 | -15 | -7 | x
CCOC(=O)c1nn(-c2ccc(OC)cc2)c(=O)c2c(N)scc12 | 41* | -6 | 3 | -6 | 25 | 53*
CC(C)=C(C#N)c1nc2ccccc2s1 | 8 | 10 | -4 | 15 | -7 | x
N/C(=N\OCC(=O)Nc1ccccc1)c1nonc1N | 5 | 2 | -7 | 6 | 5 | x
O=C(COC(=O)c1cc(S(=O)(=O)N2CCOCC2)ccc1Cl)Nc1ccc2c(c1)OCO2 | 45* | 4 | -2 | -4 | -7 | 11
Cc1ccc(C(=O)N2CCN(c3ccc([N+](=O)[O-])c(NCc4ccco4)c3)CC2)cc1 | 48* | 6 | -5 | u | -10 | 14
COc1ccc(C2CC3(CC(C)(C)NC(SC)=N3)Oc3cc(O)cc(C)c32)cc1 (centres undefined) | 44* | 4 | -10 | 18 | 6 | 9
C=CC[C@]12C[C@@H](OC)C(=O)C=C1O[C@@H](c1ccc(OC)c(OC)c1)[C@H]2C | 42* | -2 | 4 | 0 | -3 | 11
O=S1(=O)NC2c3ccccc3CC2O1 (centres undefined) | 46* | 13 | -3 | 0 | 15 | 57*
O=C1CC(N2CCOCC2)=NN1c1ccc([N+](=O)[O-])cc1 | 76* | 22 | 16 | 7 | 29 | 46*
CC(C)=CCC/C(C)=C/COc1c2occc2cc2ccc(=O)oc12 | 57* | -14 | -12 | x | -13 | 7
C[C@@H](OC(=O)c1[nH]cnc1C(=O)N1CCc2ccccc2C1)c1ccccc1 | 52* | 4 | 6 | x | 6 | 86*
COc1cccc(NC(=O)c2oc3ccccc3c2NC(=O)c2ccc3c(c2)OCO3)c1 | -99 | 11 | -1 | 17 | -3 | x
CSCC[C@H](NC(=O)[C@@H]1CSC2c3ccccc3C(=O)N21)C(=O)N1CCC[C@H]1CO (some centres undefined) | 62* | -15 | -8 | 0 | 9 | 8
Cc1c(C(=O)Nc2cccc(F)c2)cnn1-c1ccccc1 | 10 | 41 | 35 | 5 | 48 | x
CC1(C)CC(=O)C(CSC(=O)c2ccccc2)C(=O)C1 | 23 | x | x | x | x | x
COc1cc(CNCc2ccncc2)cc(Br)c1OCc1ccccc1F | 4 | 9 | 3 | -3 | -7 | x
NS(=O)(=O)c1ccc(CNC(=O)c2cc(S(=O)(=O)N3CCOCC3)c(Cl)cc2Cl)cc1 | 19 | 1 | -4 | x | 0 | x
Cc1cc(C)cc(-n2ncc3c2CCCC3NC(=O)CN2CCCCC2=O)c1 (centres undefined) | -2 | -2 | 5 | -10 | -12 | x
COc1ccc(NCc2ccc([N+](=O)[O-])s2)c(OC)c1 | 57* | x | x | x | x | 78*
CCCCOc1ccc(/C=N/NC(=S)Nc2cccc(C)c2C)cc1 | 40* | 12 | 1 | 0 | 3 | 5
